# Active and inactive are the calls of the source. The calls were made as follows: active = hit-call score of the fitted dose curve at least 0.9, where 1 is the maximum; inactive = score below 0.9.
# What was measured:
# [1] = read-out: Interleukin-8 (IL8), CXCL8 (gene 3576); experiment: BSK_CASM3C_IL8: BioMAP Diversity Plus: CASM3C Assay for Interleukin-8 (IL8) Biomarker Activity (AID 2283042); conditions: primary human coronary artery smooth muscle cells; actives raise or lower the signal;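 also: IL-8 protein level quantified by ELISA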
# [2] = read-out: Human Leukocyte Antigen - DR isotype (HLADR), HLA-DRA (gene 3122); experiment: BSK_CASM3C_HLADR: BioMAP Diversity Plus: CASM3C Assay for Human Leukocyte Antigen - DR isotype (HLADR) Biomarker Activity (AID 2283043); conditions: primary human coronary artery smooth muscle cells; actives raise or lower the signal;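 also: cell-surface HLA-DR protein level quantified by ELISA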
# [3] = read-out: Macrophage colony-stimulating factor (MCSF), CSF1 (gene 1435); experiment: BSK_CASM3C_MCSF: BioMAP Diversity Plus: CASM3C Assay for Macrophage colony-stimulating factor (MCSF) Biomarker Activity (AID 2283044); conditions: primary human coronary artery smooth muscle cells; actives raise or lower the signal;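 also: M-CSF protein amount quantified by ELISA after 24 h exposure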
# [4] = read-out: Low-density lipoprotein receptor (LDLR), LDLR (gene 3949); experiment: BSK_CASM3C_LDLR: BioMAP Diversity Plus: CASM3C Assay for Low-density lipoprotein receptor (LDLR) Biomarker Activity (AID 2283045); conditions: primary human coronary artery smooth muscle cells; actives raise or lower the signal;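 also: LDLR protein level on the cell surface quantified by ELISA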
# [5] = read-out: Monocyte Chemoattractant Protein-1 (MCP1), CCL2 (gene 6347); experiment: BSK_CASM3C_MCP1: BioMAP Diversity Plus: CASM3C Assay for Monocyte Chemoattractant Protein-1 (MCP1) Biomarker Activity (AID 2283046); conditions: primary human coronary artery smooth muscle cells; actives raise or lower the signal;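 also: MCP-1 level quantified by ELISA 24 h after dosing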
# [6] = BSK_CASM3C_Proliferation: Cell Proliferation Assessment in the BioMAP Diversity Plus: CASM3C Assay (AID 2283047); conditions: primary human coronary artery smooth muscle cells;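 also: sulforhodamine B total protein stain as relative cell number at 560 nm; sub-confluent cells exposed 48 h before staining; fitted both ways against DMSO so gain or loss of cell number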
# [7] = read-out: Monokine induced gamma interferon (MIG), CXCL9 (gene 4283); experiment: BSK_CASM3C_MIG: BioMAP Diversity Plus: CASM3C Assay for Monokine induced gamma interferon (MIG) Biomarker Activity (AID 2283048); conditions: primary human coronary artery smooth muscle cells; actives raise or lower the signal;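 also: MIG protein level measured by ELISA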
# [8] = read-out: serum amyloid A (SAA), SAA1 (gene 6288); experiment: BSK_CASM3C_SAA: BioMAP Diversity Plus: CASM3C Assay for serum amyloid A (SAA) Biomarker Activity (AID 2283049); conditions: primary human coronary artery smooth muscle cells; actives raise or lower the signal;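 also: SAA protein level quantified by ELISA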
# [9] = BSK_CASM3C_SRB: Viability Assessment in the BioMAP Diversity Plus: CASM3C Assay (AID 2283050); conditions: primary human coronary artery smooth muscle cells;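 also: total protein by SRB staining as cytotoxicity measure in parallel cultures; cells exposed to compound for 24 h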
# [10] = read-out: Thrombomodulin, THBD (gene 7056); experiment: BSK_CASM3C_Thrombomodulin: BioMAP Diversity Plus: CASM3C Assay for Thrombomodulin Biomarker Activity (AID 2283051); conditions: primary human coronary artery smooth muscle cells; actives raise or lower the signal;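 also: thrombomodulin protein level measured by ELISA 24 h after dosing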
# [11] = read-out: Tissue Factor, F3 (gene 2152); experiment: BSK_CASM3C_TissueFactor: BioMAP Diversity Plus: CASM3C Assay for Tissue Factor Biomarker Activity (AID 2283052); conditions: primary human coronary artery smooth muscle cells; actives raise or lower the signal;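 also: cell surface tissue factor protein level read by ELISA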
# [12] = read-out: Interferon-gamma inducible Protein 10 (IP10), CXCL10 (gene 3627); experiment: BSK_hDFCGF_IP10: BioMAP Diversity Plus: hDFCGF Assay for Interferon-gamma inducible Protein 10 (IP10) Biomarker Activity (AID 2283053); conditions: primary human foreskin fibroblasts; actives raise or lower the signal
# In short: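 IP-10 levels, quantified by ELISA, are taken from human foreskin fibroblast cultures 24 h after chemical treatment, with DMSO serving as negative control and baseline for bidirectional analysis.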
# [13] = read-out: Urokinase-type plasminogen activator receptor (uPAR), PLAUR (gene 5329); experiment: BSK_CASM3C_uPAR: BioMAP Diversity Plus: CASM3C Assay for Urokinase-type plasminogen activator receptor (uPAR) Biomarker Activity (AID 2283054); conditions: primary human coronary artery smooth muscle cells; actives raise or lower the signal;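 also: cell-surface uPAR protein level quantified by ELISA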
# [14] = read-out: Vascular cell adhesion molecule 1 (VCAM1), VCAM1 (gene 7412); experiment: BSK_CASM3C_VCAM1: BioMAP Diversity Plus: CASM3C Assay for Vascular cell adhesion molecule 1 (VCAM1) Biomarker Activity (AID 2283055); conditions: primary human coronary artery smooth muscle cells; actives raise or lower the signal;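 also: VCAM-1 protein level quantified by ELISA on the cells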
# [15] = read-out: Collagen III, COL3A1 (gene 1281); experiment: BSK_hDFCGF_CollagenIII: BioMAP Diversity Plus: hDFCGF Assay for Collagen III Biomarker Activity (AID 2283056); conditions: primary human foreskin fibroblasts; actives raise or lower the signal
# In short: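 ELISA readout of Collagen III in human dermal (foreskin) fibroblasts, taken 24 h post-treatment. Gain or loss relative to DMSO vehicle fitted in both directions.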
# [16] = read-out: Epidermal growth factor receptor (EGFR), EGFR (gene 1956); experiment: BSK_hDFCGF_EGFR: BioMAP Diversity Plus: hDFCGF Assay for Epidermal growth factor receptor (EGFR) Biomarker Activity (AID 2283057); conditions: primary human foreskin fibroblasts; actives raise or lower the signal
# In short: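 Measured by ELISA: EGFR levels on primary human foreskin fibroblasts 24 h after chemical treatment, analysed relative to DMSO with bidirectional fitting.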
# [17] = read-out: Interleukin-8 (IL8), CXCL8 (gene 3576); experiment: BSK_hDFCGF_IL8: BioMAP Diversity Plus: hDFCGF Assay for Interleukin-8 (IL8) Biomarker Activity (AID 2283058); conditions: primary human foreskin fibroblasts; actives raise or lower the signal
# In short: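 IL-8 levels read by ELISA at 24 hours after dosing human skin fibroblast cultures. Parallel SRB staining assessed overt cytotoxicity, and gain or loss of signal was fitted against DMSO control.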
# [18] = BSK_hDFCGF_Proliferation: Cell Proliferation Assessment in the BioMAP Diversity Plus: hDFCGF Assay (AID 2283059); conditions: primary human foreskin fibroblasts;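 also: curves fitted for both rise and fall of signal versus DMSO baseline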
# In short: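 Total protein read at 560 nm after 0.1% SRB staining of TCA-fixed human skin fibroblasts, […]. Activity is fitted in both directions relative to DMSO as baseline.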
# [19] = read-out: Macrophage colony-stimulating factor (MCSF), CSF1 (gene 1435); experiment: BSK_hDFCGF_MCSF: BioMAP Diversity Plus: hDFCGF Assay for Macrophage colony-stimulating factor (MCSF) Biomarker Activity (AID 2283060); conditions: primary human foreskin fibroblasts; actives raise or lower the signal
# In short: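 M-CSF levels read by ELISA at 24 h post-dosing in human skin fibroblasts. Parallel cultures stained with SRB assessed cytotoxicity at the same time point; response fitted in both directions against the DMSO baseline.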
# [20] = BSK_hDFCGF_SRB: Viability Assessment in the BioMAP Diversity Plus: hDFCGF Assay (AID 2283061); conditions: primary human foreskin fibroblasts;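 also: cells exposed to compound for 24 h before the read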
# In short: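 Viability was read as total protein: after 10% TCA fixation, wells were stained with 0.1% sulforhodamine B and read at 560 nm. Primary human foreskin fibroblasts were dosed for 24 h, with bidirectional fitting versus DMSO.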
smiles,measurement,setting,value
CCCCCCC(=O)O,outcome,[1],inactive
same,outcome,[2],inactive
same,outcome,[3],inactive
same,outcome,[4],inactive
same,outcome,[5],inactive
same,outcome,[6],inactive
same,outcome,[7],inactive
same,outcome,[8],inactive
same,outcome,[9],inactive
same,outcome,[10],inactive
same,outcome,[11],inactive
same,outcome,[12],inactive
same,outcome,[13],inactive
same,outcome,[14],inactive
same,outcome,[15],inactive
same,outcome,[16],inactive
same,outcome,[17],inactive
same,outcome,[18],inactive
same,outcome,[19],inactive
same,outcome,[20],inactive
O=C(O)c1ccccc1C(c1ccc(O)cc1)c1ccc(O)cc1,outcome,[1],inactive
same,outcome,[2],inactive
same,outcome,[3],inactive
same,outcome,[4],inactive
same,outcome,[5],inactive
same,outcome,[6],inactive
same,outcome,[7],inactive
same,outcome,[8],inactive
same,outcome,[9],inactive
same,outcome,[10],inactive
same,outcome,[11],inactive
same,outcome,[12],inactive
same,outcome,[13],inactive
same,outcome,[14],inactive
same,outcome,[15],inactive
same,outcome,[16],inactive
same,outcome,[17],inactive
same,outcome,[18],inactive
same,outcome,[19],inactive
same,outcome,[20],inactive
Oc1cc2ccccc2c2ccccc12,AC50,[1],10.6 µM (active)
same,AC50,[2],7.47 µM (active)
same,AC50,[3],8.24 µM (active)
same,AC50,[4],10.1 µM (active)
same,AC50,[5],11.4 µM (active)
same,AC50,[6],10.5 µM (active)
same,AC50,[7],11.9 µM (active)
same,AC50,[8],11.3 µM (active)
same,AC50,[9],11.2 µM (active)
same,outcome,[10],inactive
same,AC50,[11],10.5 µM (active)
same,AC50,[12],2 µM (active)
same,AC50,[13],11.2 µM (active)
same,AC50,[14],8.3 µM (active)
same,AC50,[15],1.9 µM (active)
same,outcome,[16],inactive
same,AC50,[17],3.94 µM (active)
same,AC50,[18],1.56 µM (active)
same,AC50,[19],2.72 µM (active)
same,AC50,[20],3.24 µM (active)
CCCCCCCCCCCCc1ccccc1S(=O)(=O)O,outcome,[1],inactive
same,outcome,[2],inactive
same,outcome,[3],inactive
same,outcome,[4],inactive
same,outcome,[5],inactive
same,outcome,[6],inactive
same,outcome,[7],inactive
same,outcome,[8],inactive
same,outcome,[9],inactive
same,outcome,[10],inactive
same,outcome,[11],inactive
same,AC50,[12],10.6 µM (active)
same,outcome,[13],inactive
same,AC50,[14],11.2 µM (active)
same,AC50,[15],8.62 µM (active)
same,outcome,[16],inactive
same,AC50,[17],13.5 µM (active)
same,AC50,[18],9.26 µM (active)
same,AC50,[19],11.4 µM (active)
same,AC50,[20],6.52 µM (active)
CCCCC(CC)COC(=O)CCCCC(=O)OCc1ccccc1 (stereo not given),outcome,[1],inactive
same,outcome,[2],inactive
same,outcome,[3],inactive
same,outcome,[4],inactive
same,outcome,[5],inactive
same,outcome,[6],inactive
same,outcome,[7],inactive
same,outcome,[8],inactive
same,outcome,[9],inactive
same,outcome,[10],inactive
same,outcome,[11],inactive
same,outcome,[12],inactive
same,outcome,[13],inactive
same,outcome,[14],inactive
same,outcome,[15],inactive
same,outcome,[16],inactive
same,outcome,[17],inactive
same,outcome,[18],inactive
same,outcome,[19],inactive
same,outcome,[20],inactive
OC1CCCCC1,AC50,[1],14.8 µM (active)
same,outcome,[2],inactive
same,outcome,[3],inactive
same,outcome,[4],inactive
same,outcome,[5],inactive
same,outcome,[6],inactive
same,outcome,[7],inactive
same,AC50,[8],23.1 µM (active)
same,outcome,[9],inactive
same,outcome,[10],inactive
same,outcome,[11],inactive
same,outcome,[12],inactive
same,outcome,[13],inactive
same,outcome,[14],inactive
same,outcome,[15],inactive
same,outcome,[16],inactive
same,outcome,[17],inactive
same,outcome,[18],inactive
same,outcome,[19],inactive
same,outcome,[20],inactive
